Drawing on PubChem BioAssay, this text covers composite z-score, z-score and composite Z-score for five compounds.

Activity calls are given as the source filed them.

Assay [1] relates to Human papillomavirus type 1a protein E7 (residues 44-93). Description: small molecules binding HPV E7 44-93 – biochemical, small-molecule microarray, residues 44-93, 635 nm fluorescence, primary screen (AID 1108).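 Further: E7 fragment applied at 1 µg/mL in TBST for 1 h at 4 C; score combines spot fluorescence with its signal to noise ratio.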 The following applies: fluorescence 635 nm, higher = more signal.
Assay [2] in a line: hepatitis C replication reporter changes, two-sided – Huh7 cells, luciferase reporter, HCV replication inhibitor project, primary screen (AID 1109).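 Further: huh7 hepatoma cells harbouring a luciferase neomycin HCV replicon reporter; luciferase luminescence as measure of HCV replicon replication; test concentration not given here.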 The following applies: Huh7 HCV replicon luciferase reporter, 48 h; higher = more signal.
In assay [3] the target is Left-right determination factor 2 (Homo sapiens) (UniProt O00292). Description: small molecules binding LEFTY2 protein – biochemical, small-molecule microarray, 635 nm fluorescence scan, primary screen (AID 1110). The following applies: higher = more signal.
Assay [4] addresses Calmodulin-1 (Homo sapiens) (UniProt P0DP23). Description: small molecules binding calmodulin-1 with EGTA – biochemical, small-molecule microarray, Cy5-labelled CALM1, profiling panel (AID 1111).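 Further: labelled calmodulin applied in Tris saline Tween buffer holding calcium plus EGTA and DTT.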 Conditions: Cy5-CALM1 binding fluorescence, higher = more signal.
For assay [5] the target is unchanged. Description: small molecules binding Ca-loaded calmodulin-1 – biochemical, small-molecule microarray, Cy5-labelled CALM1, plus calcium, artefact control for SMM control-protein annotation, profiling panel (AID 1112).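 Further: score merges spot fluorescence with signal to noise from triplicate slides.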 Conditions: Cy5-CALM1 binding fluorescence, higher = more signal.
Assay [6] can be described thus: probe aWnt5a binding to arrayed compounds – biochemical, biotinylated probe, 635/667 nm fluorescence, primary screen (AID 1113).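 Further: score merges 667 nm fluorescence intensity with signal-to-noise per printed feature.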 The following applies: small-molecule microarray, higher = more signal.
Assay [7] is described as follows: probe aShh binding to arrayed compounds – biochemical, biotinylated probe, 635/667 nm fluorescence, primary screen (AID 1114).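 Further: probe is biotin-labelled aShh protein from a stem cell growth factor screen; measures binding of labelled protein to compounds printed on the slide; score merges feature fluorescence at 667 nm with signal-to-noise.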 The following applies: small-molecule microarray, higher = more signal.
Assay [8] in a line: probe aNog binding to arrayed compounds – biochemical, biotinylated probe, 635/667 nm fluorescence, primary screen (AID 1115).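 Further: probe is biotinylated aNog protein used at 0.15 µg/mL for 1 h at 4 C; z-score combines 667 nm fluorescence of each spot with its signal to noise.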 Conditions: small-molecule microarray, higher = more signal.
The target of assay [9] is Torsin-1A-interacting protein 1 (Homo sapiens) (UniProt Q5JTV8). Description: compound microarray binding of lysate hLAP1 – cell lysate, small-molecule microarray, COS7 lysate, 635/667 nm fluorescence, primary screen (AID 1116). The following applies: 635 nm fluorescence, higher = more signal.
Assay [10] concerns the target Alpha-bungarotoxin (Bungarus multicinctus) (UniProt P60615). Description: compounds binding labelled alpha-BTX control protein – biochemical, small-molecule microarray, Alexa647 label, 635/667 nm fluorescence, artefact control for SMM control protein annotation, profiling panel (AID 1117). Conditions: alpha-BTX-A647 binding fluorescence, higher = more signal.
Another assay deals with Albumin (Bos taurus) (UniProt P02769). Description: compounds binding labelled BSA control protein – biochemical, small-molecule microarray, Alexa647 label, 635/667 nm fluorescence, artefact control for SMM control protein annotation, profiling panel (AID 1118).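 Further: score merges 667 nm emission intensity and signal-to-noise per printed compound spot.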 Conditions: BSA-A647 binding, fluorescence 635 nm, higher = more signal.
Assay [11] is described as follows: probe aXIP binding to arrayed compounds – biochemical, NeuroSMM set, 635/667 nm fluorescence, primary screen (AID 1119).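 Further: probe is the protein aXip251-270 applied at 1 µg/mL to compound-printed slides; binding of probe to printed compounds measured as 667 nm fluorescence plus signal to noise.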 Conditions: small-molecule microarray, higher = more signal, called active from +8 up or from −8 down.
The nature of assay [12]: probe aNOTCH3 binding on compound microarray – biochemical, small-molecule microarray, 635/667 nm fluorescence, primary screen (AID 1120).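 Further: probe is a biotin-tagged antibody raised against NOTCH3 rather than NOTCH3 protein; score merges spot fluorescence near 667 nm with spot signal to noise.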 Conditions: higher = more signal.
Assay [13] in a line: probe aNOTCH2 binding on compound microarray – biochemical, small-molecule microarray, 635/667 nm fluorescence, primary screen (AID 1121).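 Further: score merges feature fluorescence read at 667 nm with its signal to noise.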 The following applies: higher = more signal.
For assay [14], the target named is Carbonic anhydrase 2 (Homo sapiens) (UniProt P00918). Description: compounds binding carbonic anhydrase 2 – biochemical, small-molecule microarray, Alexa647-labelled CAII, profiling panel (AID 1122). Conditions: CAII-A647 binding fluorescence, higher = more signal.
Assay [15] in a line: COS7 lysate on small-molecule microarray, probe aHis, 635 nm (AID 1123).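 Further: z-score combines 667nm fluorescence intensity with signal-to-noise per printed compound spot.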 Conditions: COS7 cell lysate, fluorescence, higher = more signal.
Assay [16] can be described thus: probe aLAP1 signal on lysate-treated microarray – cell lysate, small-molecule microarray, COS7 lysate, primary screen (AID 1124).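 Further: lysate comes from COS7 cells expressing LAP1 and is applied at 0.3 µg/mL; score merges spot fluorescence near 667 nm with signal-to-noise over triplicate slides.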 Conditions: probe aLAP1, fluorescence, higher = more signal.
The next assay deals with Sam68 (KHDRBS1). Description: compounds binding KHDRBS1 protein – biochemical, small-molecule microarray, 635 nm fluorescence, primary screen (AID 1125).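 Further: score merges 667 nm channel intensity with signal to noise over triplicate slides.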 Conditions: higher = more signal.
For assay [17], the system named is Chordin-like protein 2 (CHRDL2). Description: compounds binding chordin-like 2 – biochemical, small-molecule microarray, 635 nm fluorescence, primary screen (AID 1126).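 Further: printed compound slides probed with Chrdl2 protein at 4 µg/mL for 1 h at 4 C; score merges 667 nm emission intensity with signal to noise over three replicate slides.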 The following applies: fluorescence 635 nm, higher = more signal.
Assay [18] deals with Concanavalin-A (Canavalia ensiformis) (UniProt P02866). Description: compounds binding concanavalin A lectin – biochemical, small-molecule microarray, Alexa647 label, 635 nm, artefact control for SMM control protein annotation, primary screen (AID 1127).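 Further: z combines 667 nm emission intensity with signal-to-noise across three replicate slides.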 The following applies: ConA-A647 binding fluorescence, higher = more signal.
Sequence of Concanavalin-A (Canavalia ensiformis) (P02866 whole entry, looked up): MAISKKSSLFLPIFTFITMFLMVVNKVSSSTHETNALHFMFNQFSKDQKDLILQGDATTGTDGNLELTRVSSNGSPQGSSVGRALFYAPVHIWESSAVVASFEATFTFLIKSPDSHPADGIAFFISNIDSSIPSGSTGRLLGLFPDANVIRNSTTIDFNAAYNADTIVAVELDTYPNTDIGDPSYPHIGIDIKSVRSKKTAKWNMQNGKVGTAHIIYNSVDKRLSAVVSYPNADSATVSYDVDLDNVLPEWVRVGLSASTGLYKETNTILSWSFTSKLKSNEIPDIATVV

Sequence of Alpha-bungarotoxin (Bungarus multicinctus) (P60615 whole entry, looked up): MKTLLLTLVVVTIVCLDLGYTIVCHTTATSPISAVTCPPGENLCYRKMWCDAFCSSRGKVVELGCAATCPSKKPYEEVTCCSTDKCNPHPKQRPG
Sequence of Left-right determination factor 2 (Homo sapiens) (O00292 whole entry, looked up): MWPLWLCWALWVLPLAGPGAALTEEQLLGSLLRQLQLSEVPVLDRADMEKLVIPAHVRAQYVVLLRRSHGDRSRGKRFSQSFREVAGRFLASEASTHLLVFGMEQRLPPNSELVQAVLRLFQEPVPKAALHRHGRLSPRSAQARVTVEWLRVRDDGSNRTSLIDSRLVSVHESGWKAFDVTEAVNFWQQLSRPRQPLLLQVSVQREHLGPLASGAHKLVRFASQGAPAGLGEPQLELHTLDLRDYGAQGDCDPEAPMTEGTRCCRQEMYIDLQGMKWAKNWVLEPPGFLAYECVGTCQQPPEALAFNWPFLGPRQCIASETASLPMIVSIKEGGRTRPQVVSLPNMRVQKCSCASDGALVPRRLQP
Sequence of Torsin-1A-interacting protein 1 (Homo sapiens) (Q5JTV8 whole entry, looked up): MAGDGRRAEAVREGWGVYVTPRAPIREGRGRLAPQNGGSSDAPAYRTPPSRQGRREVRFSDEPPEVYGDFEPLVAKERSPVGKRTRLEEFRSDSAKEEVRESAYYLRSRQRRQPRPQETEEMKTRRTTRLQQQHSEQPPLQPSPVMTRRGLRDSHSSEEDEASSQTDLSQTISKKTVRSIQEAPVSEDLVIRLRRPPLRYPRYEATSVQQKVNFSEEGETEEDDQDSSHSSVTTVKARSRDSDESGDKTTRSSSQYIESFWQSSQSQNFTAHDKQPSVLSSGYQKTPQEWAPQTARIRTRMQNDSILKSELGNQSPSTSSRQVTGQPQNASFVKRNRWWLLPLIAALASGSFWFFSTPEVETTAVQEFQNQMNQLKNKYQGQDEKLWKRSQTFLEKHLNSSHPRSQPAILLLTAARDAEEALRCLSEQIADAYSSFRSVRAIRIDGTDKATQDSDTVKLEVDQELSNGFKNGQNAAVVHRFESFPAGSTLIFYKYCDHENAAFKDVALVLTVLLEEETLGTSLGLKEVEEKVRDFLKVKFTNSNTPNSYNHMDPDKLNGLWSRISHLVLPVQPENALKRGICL
Sequence of Albumin (Bos taurus) (P02769 whole entry, looked up): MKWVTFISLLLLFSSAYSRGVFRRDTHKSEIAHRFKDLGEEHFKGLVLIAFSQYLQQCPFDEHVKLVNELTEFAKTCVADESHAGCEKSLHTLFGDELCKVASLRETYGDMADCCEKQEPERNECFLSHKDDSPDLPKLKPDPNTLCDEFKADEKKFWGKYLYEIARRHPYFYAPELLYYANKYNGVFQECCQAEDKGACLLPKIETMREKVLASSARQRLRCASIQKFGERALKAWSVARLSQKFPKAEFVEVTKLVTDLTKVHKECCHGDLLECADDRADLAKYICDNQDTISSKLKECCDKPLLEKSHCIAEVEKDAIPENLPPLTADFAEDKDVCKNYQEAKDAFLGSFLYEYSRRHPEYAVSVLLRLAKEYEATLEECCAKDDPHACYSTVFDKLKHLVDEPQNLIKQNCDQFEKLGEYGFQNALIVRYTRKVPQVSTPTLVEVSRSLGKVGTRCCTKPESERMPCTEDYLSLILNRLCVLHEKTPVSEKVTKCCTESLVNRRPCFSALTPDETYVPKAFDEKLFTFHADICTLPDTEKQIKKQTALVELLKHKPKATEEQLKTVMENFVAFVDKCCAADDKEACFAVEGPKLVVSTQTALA

For `Cc1ccc(S[C@]2(C(=O)NCCN3CCOCC3)CC(=O)N(C3CCCCC3)[C@@H]2c2ccc(CO)cc2I)cc1`, the composite z-score amounted to 1.46 in assay [1]; 0.134 in [3]; 0.562 in assay [4]; 0.326 in assay [5]; 0.0214 in assay [6]; 0.23 in [7]. For the same compound, the composite z-score is -0.0098 in assay [8]; 1.37 in assay [9]; 1.23 in assay [10]; 0.81 with Albumin (Bos taurus); -0.101 in assay [12]; -0.155 in assay [13]. In addition, the composite z-score in [14] was 0.405; in assay [15], 2.89; in assay [16] it was -0.006; in the assay on Sam68 (KHDRBS1) it was 1.27; in [17], 0.138; in assay [18] it was 1.11. This compound also showed a z-score in assay [2] of -3.05. For the same compound, in [11], the composite Z-score is 0.918 (inactive).

As for `COC(=O)C1(CC(C)C)C=C2C(=C(C(C)C)C(=O)C2C)CN1` (stereo not given), the composite z-score was -0.57 in [1]; -0.975 in assay [3]; 0.228 in assay [4]; 1.07 in [5]; -0.0403 in assay [6]; 0.171 in assay [7]. The composite z-score in assay [8] was 0.595; in [9], 0.187; in assay [10], -0.77; with Albumin (Bos taurus) it was -0.597; in assay [12], -0.0043; in assay [13], -0.119. Moreover, the composite z-score in [14] was 0.539; in assay [15] it was 0.0678; in [16] it was -0.463; in the assay on Sam68 (KHDRBS1), -0.923; in assay [17], -0.699; in [18] it was -2.07. In assay [2], this compound registered a z-score of -0.193. In addition, the composite Z-score in assay [11] was 0.116 (inactive).

Consider `COc1ccc([Si](C)(C)[C@@H]2[C@@H](CCO)O[C@]3(C(=O)N(Cc4ccccc4)c4ccc(N5C(=O)c6ccccc6Oc6ccccc65)cc43)[C@H]2C)cc1`, for which the composite z-score in [1] is -0.175; in assay [3] it was -0.75; in assay [4], 0.417; in assay [5], 0.925; in [6], -0.208; in assay [7], -0.0605. Besides, the composite z-score in assay [8] was -0.0541; in [9] it was -0.361; in [10], 0.367; with Albumin (Bos taurus), 0.208; in assay [12] it was -0.192; in assay [13], -0.155. For the same compound, the composite z-score in assay [14] was -0.0035; in [15] it was 0.981; in assay [16] it was -0.0345; in the assay on Sam68 (KHDRBS1) it was -0.809; in assay [17] it was -1.36; in assay [18], 0.718. The z-score in [2] is -4.15. Besides, the composite Z-score in [11] is 0.304 (inactive).

For `COCC(=C=CC[C@@H](O)c1cccc(OCCO)c1)C[C@@H](O)COCc1ccccc1`, the composite z-score in assay [1] was 0.276; in [3] it was -0.0586; in [4], 1.8; in assay [5] it was 1.35; in [6] it was 0.284; in [7] it was 0.0633. For the same compound, the composite z-score is -0.215 in assay [8]; 3.66 in [9]; 0.116 in assay [10]; 0.809 in the assay with Albumin (Bos taurus); 0.381 in [12]; 0.121 in assay [13]. The composite z-score was 0.552 in assay [14]; 3.68 in assay [15]; 0.684 in assay [16]; 0.92 in the assay with Sam68 (KHDRBS1); -0.69 in assay [17]; 0.132 in [18]. The same compound registered a z-score in assay [2] of -0.81. The composite Z-score in assay [11] is -1.85 (inactive).

`COCCOC(=O)N1C(=O)[C@@]2(c3cc(C#Cc4ccc(OC)cc4)ccc31)[C@H](C(=O)N1CCCCCCC1)[C@H]1C(=O)O[C@H](c3ccccc3)[C@H](c3ccccc3)N1[C@@H]2c1ccccc1OCCO`: the composite z-score in [1] is 1.35; in assay [3], 0.647; in [4], 2.42; in assay [5], 1.49; in assay [6], 1.16; in assay [7], 0.451. Further, the composite z-score in [8] came out at 1.53; in assay [9], 4.47; in assay [10], 2.27; in the assay with Albumin (Bos taurus) it was 0.768; in assay [12], 1.49; in assay [13], 0.793. Further, the composite z-score in [14] is 0.472; in assay [15], 3; in [16] it was 1.3; in the assay on Sam68 (KHDRBS1) it was 1.3; in assay [17], 1.21; in [18], 0.893. The compound also had a z-score in assay [2] of -0.0111. Moreover, the composite Z-score in assay [11] was 4.24 (inactive).
